# Results from PubChem BioAssay (NCI).
# The panel holds about 83,000 compounds, 20% with a hit somewhere; the sample as a whole holds those more often.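 Treatment: one concentration, 48 hours, 96-well format. Scoring: percent growth, with anything below 10 considered active.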 Values without a mark were called inactive. Calls of active or inactive are those of the source.
# Test system: A498 renal
# Assay: NCI-60 one-dose screen, 48 h (100 = growth as untreated, 0 = no growth, -100 = all killed)
# Conditions: 10 µM unless noted
row,Compound,growth
1,COc1cc(Cl)cc(-c2nn(C(=O)NS(=O)(=O)c3ccccc3)cc2-c2ccncc2)c1,82.9%
2,Cn1cc(-c2noc(-c3cn(C)c4ncccc34)n2)c2cc(Cl)ccc21,82.7%
3,CC(C)CSc1ncnc2nc[nH]c12,87.5%
4,Cc1cnc([C@]23CC[C@@H](C)[C@H](C)[C@H]2C2=CC[C@@H]4[C@@]5(C)Cc6c([nH]c7ccccc67)C(C)(C)[C@@H]5CC[C@@]4(C)[C@]2(C)CC3)o1,91.9% [100 µM]
5,CC1(C)CC[C@]2(C(=O)O)CC[C@]3(C)C(=CC[C@@H]4[C@@]5(C)C/C(=C/c6ccco6)C(=O)C(C)(C)[C@@H]5CC[C@]43C)[C@@H]2C1,-42.5% [100 µM] (active)

# Test system: CCRF-CEM leukemia
# Assay: as above
# Conditions: 10 µM unless noted
row,Compound,growth
1,O=C(Nc1cccc(F)c1)c1cc(=O)[nH]c2cc(Br)ccc12,58.8%
2,COC(=O)[C@]12CCC(C)(C)C[C@H]1C1=CC[C@@H]3[C@@]4(C)C/C(=C/c5cccnc5)C(=O)C(C)(C)[C@@H]4CC[C@@]3(C)[C@]1(C)CC2,2.85% [100 µM] (active)
3,N#C/C(C(=O)c1ccccc1)=C1/C(=O)Nc2ccc(Br)cc21,110%
4,COc1ccc(-c2cc(-c3ccc(Cl)cc3)nc(NCCCCNc3ccnc4cc(Cl)ccc34)n2)cc1,7.63% (active)
5,CCCSc1nc(N)nc2nc[nH]c12,115%
6,CCN(CC)c1ccc2cc(NC(=O)OCCNC(=O)CCNC(=O)[C@H](CC(C)C)NC(=O)C(C)(C)NC(=O)C(C)(C)NC(=O)[C@H](CC(C)C)NC(=O)CCNC(=O)C(C)(C)NC(=O)[C@H](CC(C)C)NC(=O)CCNC(=O)[C@@](C)(CC)NC(=O)[C@H](C)NC(=O)CCNC(=O)C(C)(C)NC(=O)[C@H](C)NC(=O)[C@@H]3CCCN3C(=O)[C@@](C)(CC)NC(=O)[C@H](Cc3ccccc3)NC(=O)C3CCCN3C(=O)C(C)(C)NC(=O)C3CCCN3C(=O)C(C)(C)NC(C)=O)c(=O)oc2c1 (some centres not stated),-63.5% (active)
7,C=C(C)[C@@H]1CC[C@]2(C(=O)N3CCN(C)CC3)CC[C@]3(C)[C@H](CC[C@@H]4[C@@]5(C)C/C(=C/c6ccncc6)[C@H](O)C(C)(C)[C@@H]5CC[C@]43C)[C@@H]12,-5.24% [100 µM] (active)
8,CC[C@@](C)(NC(=O)[C@H](C)NC(=O)CCNC(=O)C(C)(C)NC(=O)[C@H](C)NC(=O)[C@@H]1CCCN1C(=O)[C@@](C)(CC)NC(=O)[C@H](Cc1ccccc1)NC(=O)C1CCCN1C(=O)C(C)(C)NC(=O)C1CCCN1C(=O)C(C)(C)NC(C)=O)C(=O)NCCC(=O)N[C@@H](CC(C)C)C(=O)NC(C)(C)C(=O)NCCC(=O)N[C@@H](CC(C)C)C(=O)NC(C)(C)C(=O)NC(C)(C)C(=O)N[C@@H](CC(C)C)C(=O)NCCC(=O)NCO (some centres not stated),-61.1% (active)
9,C#C[C@]1(O)CC[C@H]2[C@@H]3CC=C4c5nc(Nc6ncccn6)sc5CC[C@]4(C)[C@H]3CC[C@@]21C,48.6%
10,CC(C)(C)c1cc(C(=O)N2CCC(C(=O)NCCN)CC2)cc(C(C)(C)C)c1,94.8%
11,CCOC(=O)/C(C#N)=C(\C)CCc1ccccc1,102%
12,COc1ccc2c3ccnc(C(F)(F)F)c3n(CCCCN)c2c1,72.7%
13,O=C(O)c1cccc(CN2CCN(c3cc4c(cc3F)c(=O)c(C(=O)O)cn4C3CC3)CC2)c1O,101%
14,CCN(CC)c1ccc2cc(C(Nc3ccc(Br)c(C(F)(F)F)c3)c3nnnn3C(C)(C)C)c(=O)oc2c1 (configuration not stated),92.1%
15,O=C(NCCCNC(=O)OCc1ccc2c(Br)cc(Br)c(O)c2n1)OCc1ccc2c(Br)cc(Br)c(O)c2n1,4.23% (active)
16,C[N+](C)(C)c1ncnc2[n-]cnc12,119%
17,O=S(=O)(c1ccc(N/N=C\c2ccccc2Cl)cc1)c1ccc(N/N=C/c2ccccc2Cl)cc1,75.9%
18,CCCOc1ccc(-c2nc(-c3ccc(N)cc3)cs2)cc1,85.6%
19,O=C(NCc1ccc(Cn2c(=O)sn(-c3ccccc3)c2=O)cc1)OCc1ccc2c(Br)cc(Br)c(O)c2n1,4.61% (active)

row,Compound,growth
1,N#CCCc1c[nH]c2ccccc12,81.6%
2,C=CCCCCCCCCC(=O)OC(C)C,2.8% (active)
3,COc1cc2c(cc1OCCCCCOc1ccc(-n3c(C)nc4ccccc4c3=O)cc1)N=C[C@@H]1CCCN1C2=O,-38.3% (active)
4,Cc1cccc(/C=C2\N=C(c3ccccc3)N(c3ccc(S(N)(=O)=O)cc3)C2=O)c1,99.9%
5,Clc1ccc(/C=N/Nc2nc3ccccc3s2)c(Cl)c1,80.5%
6,CCOC(=O)COc1c(C)cc(SSc2cc(C)c(OCC(=O)OCC)c(C)c2)cc1C,82.5%
7,Nc1nc(Nc2ccccc2)c2ncn(Cc3cc4c(cc3Br)OCO4)c2n1,11.2%
8,CCOC(=O)c1c[nH]n2c(=S)ncnc12,101%
9,CC1(C)CC[C@]2(C(N)=O)CC[C@]3(C)C(=CC[C@@H]4[C@@]5(C)C/C(=C/c6cccnc6)C(=O)C(C)(C)[C@@H]5CC[C@]43C)[C@@H]2C1,2.68% [100 µM] (active)
10,O=[N+]([O-])c1cc(CCl)ccc1OCCBr,86.6%
11,O=C1COCCN1c1ccc(Nc2nc(Cl)nc(N3CCOCC3)n2)cc1,97%
12,O=C(OCc1ccc2c(Cl)cc(Cl)c(O)c2n1)N1CCNCC1,26.1%
13,Cc1ccc(S(=O)(=O)NCCCNc2nccc(-c3c(-c4cccc(F)c4)nc4occn34)n2)cc1,42.2%
14,COc1cc(Cl)cc(-c2nn(C(=O)NS(=O)(=O)c3ccccc3)cc2-c2ccncc2)c1,94.6%
15,Cn1cc(-c2noc(-c3cn(C)c4ncccc34)n2)c2cc(Cl)ccc21,99.8%
16,CC(C)CSc1ncnc2nc[nH]c12,86.8%
17,Cc1cnc([C@]23CC[C@@H](C)[C@H](C)[C@H]2C2=CC[C@@H]4[C@@]5(C)Cc6c([nH]c7ccccc67)C(C)(C)[C@@H]5CC[C@@]4(C)[C@]2(C)CC3)o1,64% [100 µM]
18,CC1(C)CC[C@]2(C(=O)O)CC[C@]3(C)C(=CC[C@@H]4[C@@]5(C)C/C(=C/c6ccco6)C(=O)C(C)(C)[C@@H]5CC[C@]43C)[C@@H]2C1,4.17% [100 µM] (active)
